Test results: PubChem BioAssay (NCATS)
Several values for one entry are separate records, joined by “and”; a condition that tells them apart may be missing. Equal values may be shown once. Records with an inconclusive call do not appear. Activity calls are given as the source filed them. Unless noted, calls come from the whole dose curve; as a rule, active = well fitted curve in the direction sought with a large enough effect; inconclusive = small, poorly fitted or top-dose-only effect, or another doubt; inactive = no such curve, though single readings can be large; an effect the other way counts as inactive or inconclusive.

Columns and labels:
[1] = molecular target: Cytochrome P450 3A4 (Homo sapiens) (UniProt P08684); assay: qHTS Assay for Inhibitors and Substrates of Cytochrome P450 3A4 (AID 884); note: nearly all actives have a fitted effect of over 50% in size; note: potency is the fitted concentration of half-maximal effect
Cytochrome P450 3A4 (Homo sapiens), sequence (P08684 whole entry, looked up): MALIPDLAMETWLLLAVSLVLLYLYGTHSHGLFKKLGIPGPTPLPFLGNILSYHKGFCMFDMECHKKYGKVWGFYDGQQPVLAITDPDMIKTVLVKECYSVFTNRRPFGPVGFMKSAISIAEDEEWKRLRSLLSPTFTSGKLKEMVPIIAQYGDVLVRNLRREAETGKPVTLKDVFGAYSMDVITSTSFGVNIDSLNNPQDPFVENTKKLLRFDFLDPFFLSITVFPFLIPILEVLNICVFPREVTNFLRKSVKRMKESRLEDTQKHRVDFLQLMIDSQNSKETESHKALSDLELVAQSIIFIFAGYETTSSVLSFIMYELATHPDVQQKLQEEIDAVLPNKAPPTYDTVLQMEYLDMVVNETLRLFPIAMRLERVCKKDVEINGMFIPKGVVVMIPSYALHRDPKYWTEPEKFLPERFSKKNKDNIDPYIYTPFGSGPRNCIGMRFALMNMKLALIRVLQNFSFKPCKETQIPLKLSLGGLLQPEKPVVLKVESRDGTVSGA
How it was run: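 Luminescent readout of luciferin produced by CYP3A4 (20 nM) dealkylation of Luciferin-PPXE, 25 uM (its KM). NADPH-driven reaction ran 60 min at RT after 10 min compound preincubation; data scaled to 57 uM ketoconazole as 100% inhibition.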

[2] = Cell Viability - Jurkat (AID 426;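 active = dose-dependent loss of cell ATP signal giving a full or clear fitted curve, ranked by lower potency value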;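 note: potency is the fitted concentration of half-maximal effect; cells exposed to compound for 40 hours at 37 °C before ATP read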); settings: qHTS
How it was run: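 Cytotoxicity taken as drop in cellular ATP (CellTiter-Glo luminescence, 20 min room temperature) after 40 hr, 37C treatment of 5000 Jurkat Clone E6-1 cells per well; concentration-response fitted with Hill equation for AC50.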

[3] = Cell Viability - HepG2 (AID 433; calls by dose curve;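 note: potency is the fitted concentration of half-maximal effect; potency for ATP loss meaning cytotoxicity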); settings: qHTS
How it was run: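 In this qHTS format, a 40 h, 37 °C compound incubation of HepG2 cells in complete medium precedes a 20 min CellTiter-Glo step at room temperature. Tamoxifen and doxorubicin serve as positive controls; Hill-equation fits yield AC50.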

[4] = Cell Viability - MRC5 (AID 434; calls by dose curve;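 note: potency is the fitted concentration of half-maximal effect; cells exposed to compound for 40 hours at 37 °C; potency reflects cytotoxicity seen as loss of intracellular ATP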); settings: MRC5 lung fibroblast viability, qHTS
How it was run: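 Decrease in intracellular ATP, quantified by luciferase light output, reflects compound toxicity toward MRC5 cells exposed for 40 hr in complete culture medium. Concentration-response curves, scaled between DMSO and 100 uM tamoxifen, gave AC50 values.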

[5] = Cell Viability - NIH 3T3 (AID 541); settings: NIH 3T3 cell viability, qHTS; activity change, negative = cytotoxicity: at 92.2 µM (top of the series); note: nearly all actives have a fitted effect of over 25% in size; note: potency is the fitted concentration of half-maximal effect;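 for activity change, negative = cytotoxicity: plate controls were DMSO alone for no effect and tamoxifen positive control for full effect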
How it was run: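 Intracellular ATP (CellTiter-Glo luminescence, 20 min at room temperature) measured after 40 hr compound exposure at 37 °C of 1000 NIH 3T3 mouse fibroblasts/well in complete medium; AC50 derived by Hill-equation modelling of qHTS concentration-response curves.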

[6] = Cell Viability - H-4-II-E (AID 543); note: nearly all actives have a fitted effect of over 35% in size; note: potency is the fitted concentration of half-maximal effect
How it was run: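 CellTiter-Glo luminescence (intracellular ATP) measured after 40 h compound exposure at 37 °C in H-4-II-E rat hepatoma cells seeded at 1500/well. Values are AC50s fitted with the standard Hill equation.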

[7] = Cellular Toxicity (caspase-3) Jurkat (AID 655); settings: Jurkat caspase-3 activation, luminescence; caspase-3 activation: at 92.2 µM (top of the series), DMSO = 0%, tamoxifen = 100%;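 note: cells exposed to compound for 16 h at 37 °C before reading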; note: potency is the fitted concentration of half-maximal effect
How it was run: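 qHTS in human Jurkat T-cell leukemia line: 16 hr compound treatment at 37 °C, caspase-3/7 activity measured by Caspase-Glo luminescence. AC50 derived from Hill equation.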

[8] = Cellular Toxicity (caspase-3) SHSY5Y (AID 657); note: potency is the fitted concentration of half-maximal effect
How it was run: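 Readout: caspase-cleaved peptide-aminoluciferin substrate driving luciferase light in SH-SY5Y neuroblastoma cells after 16 h treatment. Response normalized to DMSO and 10 uM staurosporine controls.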

[9] = Cellular Toxicity (caspase-3) BJ (AID 658); settings: Potency: caspase-3 activation;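 note: 0% = DMSO basal and 100% = 10 µM staurosporine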
How it was run: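 Plated BJ cells (1000/well) rested 5 hr, received compound for 16 hr at 37 °C, then Caspase-Glo 3/7 reagent for 1 hr at room temperature before luminescence reading.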

[10] = Cellular Toxicity (caspase-3) MRC-5 (AID 659);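 note: 0% = DMSO basal and 100% = 10 µM staurosporine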
How it was run: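 Apoptosis readout in MRC-5 cells: luciferase light generated after caspase 3/7 cleaves a peptide-aminoluciferin substrate, measured post 16 hr compound incubation at 37 °C.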

[11] = Cellular Toxicity (caspase-3) Mesangial (AID 660); settings: mesangial cells, normalized: DMSO 0%, 100 µM tamoxifen 100%; at 91.7 µM (top of the series);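 note: combined caspase 3 and 7 activity read by Caspase-Glo luminescence; cells exposed to compound for 16 h before the caspase read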
How it was run: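 Caspase 3/7 activation measured by Caspase-Glo 3/7 luminescence (20 min, room temperature) following 16 h exposure of mesangial cells (1000/well); AC50 from Hill-equation fit, normalized to DMSO and 100 uM tamoxifen.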

[12] = Cellular Toxicity (caspase-3) SK-N-SH (AID 661); settings: SK-N-SH caspase-3 activation, qHTS; caspase-3 activation: at 91.7 µM (top of the series), DMSO as zero, staurosporine as full;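 note: 0% = DMSO basal and 100% = 10 µM staurosporine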
How it was run: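 Caspase 3/7 activation was read by luminogenic substrate cleavage after 16 hour treatment of SK-N-SH cells. Signal was scaled between DMSO and 10 uM staurosporine, and concentration-response data were fitted with the Hill equation for AC50.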

[13] = Cellular Toxicity (caspase-3) Hek293 (AID 664); settings: HEK293 caspase-3 activation, DMSO = 0%, 100 µM tamoxifen = 100%; at 92.2 µM (top of the series);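 note: cells exposed to compound for 16 h at 37 °C before readout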
How it was run: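 Concentration-response qHTS: caspase 3/7 activation measured by luminescent aminoluciferin substrate cleavage after 16 h compound exposure of Hek 293 cells. AC50 from Hill equation, with DMSO as basal and 100 uM tamoxifen as 100%.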

[14] = Cellular Toxicity (caspase-3) NIH 3T3 (AID 666);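 note: caspase signal read after 16 h compound exposure; 0% = DMSO basal and 100% = 100 µM tamoxifen stimulation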
How it was run: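 Caspase-Glo 3/7 luminescence reported caspase activation in 1000 NIH 3T3 cells/well after 16 h compound exposure at 37 C. DMSO set basal and 100 uM tamoxifen set 100% stimulation; concentration-response modeled with the Hill equation for AC50.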

[15] = MultiTox-Fluor Cytotoxicity Assay - LYMP1-001 - Dead Cells (AID 946);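 note: 0% = DMSO and 100% = tetraoctylammonium bromide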
How it was run: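 Seed 2500 LYMP1-001 cells/well, incubate 5 hr at 37 C; add compound, 16 hr at 37 C; add MultiTox-Fluor reagent, 60 min RT; read dead-cell fluorescence Ex/Em=485/520. Normalize to DMSO and 15 uM tetraoctylammonium bromide.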

[16] = Cell Viability - LYMP1-003 - Assay at 24 hr (AID 963);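 note: plate controls were DMSO only for no effect and tetraoctylammonium bromide positive control for full effect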
How it was run: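 Concentration-response qHTS: ATP loss measured by CellTiter-Glo luminescence after 24 h compound exposure at 37 C. Cells were LYMP1-003 human lymphoblastoid, 2500 per well. AC50 derived via standard Hill equation modeling.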

[17] = Cell Viability - LYMP2-003 (AID 965);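 note: cells exposed to compounds for 24 h before reading; 0% = DMSO only and full effect = 92 µM tetraoctylammonium bromide; nearly all actives have a fitted effect of over 50% in size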
How it was run: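 qHTS, human lymphoblastoid line, 2500 cells/well, complete medium. 24 h drug, 37 C. ATP-based luminescent readout; Hill-fit AC50.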

[18] = Cell Viability - LYMP2-007 (AID 979);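 note: cells exposed to compound for 24 h before reading; 0% = DMSO only and the negative end = 92 µM tetraoctylammonium bromide; nearly all actives have a fitted effect of over 60% in size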
How it was run: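 AC50 values come from Hill-equation fits of luminescent intracellular ATP (CellTiter-Glo, 30 min, room temperature) following 24 h compound exposure at 37 C. Cells: LYMP2-007 lymphoblastoid line, 2500 per well, in complete culture medium.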

[19] = Cell Viability - LYMP1-002 - Assay at 24 hr (AID 993); note: % is set by controls: 0 for no effect and ±100 for the full control effect
How it was run: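 qHTS cytotoxicity at 24 h: CellTiter-Glo ATP luminescence in lymphoblastoid line LYMP1-002 incubated with compound at 37 °C. Concentration-response modeled with the Hill equation for AC50; tetraoctylammonium bromide served as positive control.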

[20] = qHTS assay for small molecule agonists of the antioxidant response element (ARE) signaling pathway measured by Nrf2-dependant transcriptional activity - cell viability counter screen (AID 720653; active = well fitted curve in the direction sought with a large enough effect in the repeat runs; an effect the other way counts as inactive or inconclusive; note: % is set by controls: 0 for no effect and ±100 for the full control effect); settings: ARE-bla HepG2 viability, CellTiter-Glo ATP luminescence, 16 h; max response: active compounds read low
How it was run: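 ARE-bla HepG2 cells (2,000/well) rested 5 hrs at 37C/5% CO2, then exposed to compounds in DMSO for 16 hrs. Viability was read in the same wells as intracellular ATP by luminescence, 30 min at room temperature after reagent addition.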

CCCC[C@@H]1C[C@H]1C(NC(=O)c1cccnc1)c1ccc(Cl)cc1 (stereo partly specified)
active: Potency [1] 0.0794 µM

CN1[C@H]2CC(OC(=O)[C@H](CO)c3ccccc3)C[C@H]1[C@H]1O[C@H]12 (stereo partly specified)
inactive: Potency [2] > 92 µM | Potency [3] > 92 µM | Potency [4] > 92 µM | Potency [5] | Potency [6] | Potency [7] | Potency [8] | Potency [9] | outcome [10] | caspase-3 activation [11] -0.382% and 0.0869% | caspase-3 activation [12] -1.73% and -0.623% | caspase-3 activation [13] -1.68% and 4.08% | Potency [14] | Potency [15] | Potency [16] | Potency [17] | Potency [18] | Potency [19] | max response [20] 0.433% and 4.93%

CCC/C=C(\CCC)C(NC(=O)Cc1ccccc1)c1ccc(C(=O)OC)cc1 (stereo unspecified)
active: Potency [1] 3.98 µM

CCCC[C@@H]1C[C@H]1C(NC(=O)c1cccs1)c1ccc(Cl)cc1 (stereo partly specified)
active: Potency [1] 5.01 µM

COC(=O)[C@@]1(Cc2ccccc2)[C@H]2c3cc(C(=O)N4CCCC4)n(CC4CC4)c3C[C@H]2CN1C(=O)c1ccccc1
active: Potency [1] 3.16 µM

C=CC(=O)OCC(CO)(COC(=O)C=C)COC(=O)C=C
active: Potency [2] 1.6 µM | Potency [4] 17.8 µM | Potency [5] 2 µM | Potency [6] 2.51 µM | caspase-3 activation [7] -6.15% | Potency [8] 2.51 µM | caspase-3 activation [12] -3.53%
inactive: Potency [3] > 92 µM | caspase-3 activation [13] -6.03% | Potency [14]

CCC/C=C(\CCC)C(NS(=O)(=O)c1ccc(Cl)cc1)c1ccc(C(=O)OC)cc1 (stereo unspecified)
active: Potency [1] 3.98 µM

CCC/C=C(\CCC)C(NS(=O)(=O)c1ccc(Cl)cc1)c1ccccc1 (stereo unspecified)
active: Potency [1] 7.94 µM

COC(=O)[C@@]1(Cc2ccccc2)[C@H]2c3cc(C(=O)N4CCCC4)n(Cc4ccccn4)c3C[C@H]2CN1C(=O)c1ccccc1
active: Potency [1] 2 µM

O=C(/C=C/c1ccc(O)c(O)c1)OC1C[C@](O)(C(=O)O)C[C@@H](O)[C@H]1O (stereo partly specified)
inactive: Potency [2] > 92 µM | Potency [3] > 92 µM | Potency [4] > 92 µM | Potency [5] | Potency [6] | Potency [7] | Potency [8] | Potency [9] | outcome [10] | caspase-3 activation [11] -0.588% and 1.58% | caspase-3 activation [12] 0.0888% and -0.0196% | caspase-3 activation [13] 0.862% and -1.58% | Potency [14] | Potency [1] | Potency [15] | Potency [16] | Potency [17] | Potency [18] | Potency [19] | max response [20] -1.61% and -3.17%

COC(=O)[C@@]1(Cc2ccccc2)[C@@H]2C(=CC(=O)[C@H]2CC(=O)C(=O)N(C)C)CN1C(=O)c1ccccc1
active: Potency [1] 7.94 µM

CCC/C=C(\CCC)C(NS(=O)(=O)c1cccs1)c1ccc(C(=O)OC)cc1 (stereo unspecified)
active: Potency [1] 3.16 µM

CCC/C=C(\CCC)C(NS(=O)(=O)c1ccccc1)c1ccc(C(F)(F)F)cc1 (stereo unspecified)
active: Potency [1] 6.31 µM

Cc1cccc(O)c1C
inactive: Potency [2] > 92 µM | Potency [3] > 92 µM | Potency [4] > 92 µM | Potency [5] | Potency [6] | Potency [7] | Potency [8] | Potency [9] | outcome [10] | caspase-3 activation [11] -0.758% | caspase-3 activation [12] -0.783% | caspase-3 activation [13] 0.349% | Potency [14] | Potency [15] | Potency [16] | Potency [17] | Potency [18] | Potency [19] | max response [20] -1.51%

CCCC[C@@H]1C[C@H]1C(NC(=O)c1ccco1)c1ccc(Cl)cc1 (stereo partly specified)
inactive: Potency [1]

CC/C(=C(\c1ccccc1)c1ccc(OCCN(C)C)cc1)c1ccc(O)cc1
inactive: Potency [8] | caspase-3 activation [11] -2.42% | Potency [14]
active: Potency [2] 40.8 µM | Potency [3] 29.4 µM | Potency [4] 43.3 µM | activity change, negative = cytotoxicity [5] -141% | Potency [6] 39.8 µM | Potency [7] 31.6 µM

CCCCCC/C(C=O)=C\c1ccccc1
inactive: Potency [2] > 92 µM | Potency [3] > 92 µM | Potency [4] > 92 µM | Potency [5] | Potency [6] | Potency [7] | Potency [8] | Potency [9] | outcome [10] | caspase-3 activation [11] 1.26% | caspase-3 activation [12] -0.582% | caspase-3 activation [13] 2.43% | Potency [14] | Potency [1] | Potency [15] | Potency [16] | Potency [17] | Potency [18] | Potency [19] | max response [20] 3.47%

CN(C)c1ccc(C2(c3ccc(N(C)C)cc3)OC(=O)c3cc(N(C)C)ccc32)cc1
inactive: Potency [2] > 92 µM | Potency [3] > 92 µM | Potency [4] > 92 µM | Potency [6] | Potency [7] | Potency [8] | Potency [9] | outcome [10] | caspase-3 activation [11] 0.256% | caspase-3 activation [12] -0.0609% | caspase-3 activation [13] -1.05% | Potency [14] | Potency [15] | Potency [16] | Potency [17] | Potency [18] | Potency [19] | max response [20] 7.4%
